# This is part of a sample that, as a whole, favours compounds with a hit. Of some 83,000 tested, about 20% had one in any assay.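 Negative percent growth values reflect cell death: -40 means 40% of the cells present at the start died, and -100 means all died.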 Values without a mark were called inactive. The source made the active and inactive calls. The calls were made as follows: active = growth percent below 10; inactive = the rest.
# How the values were obtained:
# Test in all cases: NCI-60 one-dose screen, 48 h (100 = growth as untreated, 0 = no growth, -100 = all killed)
# Conditions in all cases: 10 µM unless noted
# SR leukemia = system: SR leukemia
# RPMI-8226 leukemia = system: RPMI-8226 leukemia
# OVCAR-8 ovarian = system: OVCAR-8 ovarian
# OVCAR-5 ovarian = system: OVCAR-5 ovarian
# OVCAR-4 ovarian = system: OVCAR-4 ovarian
# SK-OV-3 ovarian = system: SK-OV-3 ovarian
# OVCAR-3 ovarian = system: OVCAR-3 ovarian
# HS 578T breast = system: HS 578T breast
# NCI/ADR-RES ovarian = system: NCI/ADR-RES ovarian
# T-47D breast = system: T-47D breast
# BT-549 breast = system: BT-549 breast
# MDA-MB-435 melanoma = system: MDA-MB-435 melanoma
# SW-620 colon = system: SW-620 colon
# MCF7 breast = system: MCF7 breast
# HCT-116 colon = system: HCT-116 colon
# HCC-2998 colon = system: HCC-2998 colon
# KM12 colon = system: KM12 colon
# IGROV1 ovarian = system: IGROV1 ovarian
Compound,growth (SR leukemia),growth (RPMI-8226 leukemia),growth (OVCAR-8 ovarian),growth (OVCAR-5 ovarian),growth (OVCAR-4 ovarian),growth (SK-OV-3 ovarian),growth (OVCAR-3 ovarian),growth (HS 578T breast),growth (NCI/ADR-RES ovarian),growth (T-47D breast),growth (BT-549 breast),growth (MDA-MB-435 melanoma),growth (SW-620 colon),growth (MCF7 breast),growth (HCT-116 colon),growth (HCC-2998 colon),growth (KM12 colon),growth (IGROV1 ovarian)
Cc1csc(Nc2nc(-c3cccc(Cl)c3)nc(C(Cl)(Cl)Cl)n2)n1,58.9%,13.8%,58.6%,46.8%,70.1%,70.8%,-18.4% (active),43.5%,51.6%,5.33% (active),96.8%,54.1%,42.4%,20.7%,37.9%,7.13% (active),13.8%,
C(CCCSC1=NCCN1)CCSC1=NCCN1,95.9%,107%,98.4%,89.8%,98.2%,112%,107%,104%,94.4%,101%,112%,103%,,97.5%,90.7%,103%,113%,
COc1ccc(/C=N/NC(=O)Cn2nnc3ccccc32)cc1,96%,101%,96.7%,104%,115%,95.5%,95%,77.6%,104%,92.1%,107%,98.2%,92.9%,86.4%,93.7%,116%,90.7%,
C#Cc1ccc(NC(=O)Cc2ccc(/C=C/C(=O)c3nccn3C)cc2)cc1,20.8%,19.2%,26.2%,105%,69.9%,109%,12%,35.7%,34.5%,69.2%,71.2%,83.6%,15.8%,21.5%,21.6%,82.3%,25.6%,
COc1ccc(-n2c(=O)n(-c3ccc(-c4nc5ccc(F)cc5s4)cc3)c(=O)c3cccnc32)cc1,104%,91.6%,93.1%,108%,104%,86.6%,106%,101%,103%,73.5%,99.7%,102%,106%,92.2%,,91.4%,102%,
Cc1cc(C)n(C(=O)CSc2nc3sc4c(c3c(=O)n2-c2ccccc2)CCCCC4)n1,97.8%,103%,100%,105%,94.2%,99%,104%,96.8%,104%,89.9%,100%,105%,102%,95.1%,104%,109%,105%,
O=C(Nc1ccccc1)Nc1ccccc1CNc1nc(Nc2ccc(OCCN3CCCC3)cc2)ncc1Cl,-6.4% (active),-0.283% (active),50.4%,106%,19.5%,86.1%,2.33% (active),66.3%,71%,55.7%,74.8%,55.2%,73%,48.9%,,58.3%,43.7%,
COc1ccc(-c2cc(-c3ccc(Cl)cc3)c(C#N)c(=O)n2CCCCC(=O)NO)cc1,40.3%,34%,53.9%,63.9%,74.9%,89.3%,75%,87.8%,10.8%,83.2%,59.8%,91.1%,,76.7%,62.7%,84.3%,86.9%,
Clc1nc(N2CCC[N+]3(CC2)CC[N+]2(CCCNCC2)CC3)nc(N2CCC[N+]3(CC2)CC[N+]2(CCCNCC2)CC3)n1 (configuration not stated),90.4%,99.8%,86%,113%,98.4%,76.2%,92.2%,98.3%,92.6%,95%,95.1%,90%,,91.3%,87%,97.9%,94.4%,
COC(=O)CNC(=O)c1ccc(NC(=O)c2[nH]c(C)c(Cl)c2Cl)c(O[C@H]2CCNC2)c1,83.7%,96.7%,101%,112%,110%,96.6%,114%,92.8%,112%,101%,102%,105%,,105%,96.1%,115%,104%,
CN(C)CCOc1nc2c3cc([N+](=O)[O-])ccc3nn2c2ccccc12,7.43% (active),41.8%,31.5%,58.6%,62.4%,34.9%,63.7%,69.8%,37%,46.5%,69.6%,82.4%,20.4%,16.7%,16.7%,54.6%,41.9%,
CCOC(=O)CC1CSC(N/N=C(/C)c2cccc(C(F)(F)F)c2)=N1 (configuration not stated),99.6%,111%,102%,105%,94.1%,96.1%,105%,101%,101%,104%,85.6%,101%,104%,90.5%,96.9%,,97.7%,
CCN1C(=O)N(CC)C2C1NN=c1s/c(=C\c3ccc(F)cc3)c(=O)n12 (configuration not stated),11.1%,21.3%,2.37% (active),33.1%,46.4%,37.2%,-25.9% (active),12.4%,1.08% (active),57.8%,14.5%,-38.8% (active),19.6%,18.2%,13.6%,18.8%,7.33% (active),
C/C(=N\NC(=O)c1ccc(C(C)(C)C)cc1)c1ccc(O)cc1O,19.2%,28.5%,22.9%,39.9%,15%,27.7%,6.18% (active),59.8%,10.3%,24.4%,31.2%,27.7%,29.9%,4.92% (active),18.5%,8.71% (active),22.8%,
CC1(C)CC[C@]2(CO)CC[C@]3(C)[C@H](CC[C@@H]4[C@@]5(C)CC[C@H](O)C(C)(C)[C@@H]5CC[C@]43C)[C@H]2[C@H]1O,56.2%,100%,64.5%,114%,58.5%,92.3%,74.7%,7.22% (active),80.8%,75.1%,96.2%,91.5%,84.9%,69.2%,42.8%,,65.2%,
C=CN(C(=O)N1CCN(c2cc3c(cc2F)c(=O)c(C(=O)O)cn3C2CC2)CC1)c1nc(-c2ccc(C)cc2)cs1,13.7%,7.02% (active),14.1%,38.5%,23.3%,-5.97% (active),5.61% (active),13.8%,44.9%,36.3%,11.9%,22.1%,20.8%,7.94% (active),10.9%,39%,21.9%,
C1=C2CCCC3=Cc4ccccc4OC23Oc2ccccc21,6.44% (active),26%,38.5%,71.1%,52.6%,30.8%,3.51% (active),33.4%,11.6%,31.9%,26.4%,-41.6% (active),,13.5%,,58.4%,19.8%,44.5%
COc1ccc(NC(=O)c2ccc(NC3=C(c4ccc(Cl)cc4)C(=O)NC3=O)cc2)cc1,57.1%,73.8%,84.8%,100%,84.1%,69.8%,89.2%,102%,88.3%,62.3%,82.1%,95.3%,103%,83.5%,88.9%,97.6%,80.9%,
